From the supplement of paper PMC10849652
The full data set covers some 7,900 targets. This sample favours those with a hit. About 0.6% of all pairs of compound and target were hits.

compound: CCN(CCCOc1ccc2c(Nc3cc(CC(=O)Nc4cccc(F)c4)[nH]n3)ncnc2c1)CCOP(=O)(O)O [barasertib]; test: log2 fold change, soluble protein after heating vs DMSO (PISA); higher = thermal stabilisation; K562 cells, 10 uM, 30 min; active = over 0.2 and 3.5 SD of the protein, either way, in both replicates (recomputed)
Method in brief: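 K562 cells (2×10^6 cells/mL) were treated with 10 μM compound for 30 min, and aliquots were heated for 3 min over 48°C-58°C. Pooled aliquots were extracted in PBS with 0.5% NP-40 at 4°C, and the supernatant after 21,000xg for 90 min was measured by TMTpro 16plex LC-MS/MS with channel sums equalised. Reported thermal stability, relative to control samples and from duplicates, is a log2 fold change.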

UniProt Q99615, sequence (Q99615 whole entry, looked up): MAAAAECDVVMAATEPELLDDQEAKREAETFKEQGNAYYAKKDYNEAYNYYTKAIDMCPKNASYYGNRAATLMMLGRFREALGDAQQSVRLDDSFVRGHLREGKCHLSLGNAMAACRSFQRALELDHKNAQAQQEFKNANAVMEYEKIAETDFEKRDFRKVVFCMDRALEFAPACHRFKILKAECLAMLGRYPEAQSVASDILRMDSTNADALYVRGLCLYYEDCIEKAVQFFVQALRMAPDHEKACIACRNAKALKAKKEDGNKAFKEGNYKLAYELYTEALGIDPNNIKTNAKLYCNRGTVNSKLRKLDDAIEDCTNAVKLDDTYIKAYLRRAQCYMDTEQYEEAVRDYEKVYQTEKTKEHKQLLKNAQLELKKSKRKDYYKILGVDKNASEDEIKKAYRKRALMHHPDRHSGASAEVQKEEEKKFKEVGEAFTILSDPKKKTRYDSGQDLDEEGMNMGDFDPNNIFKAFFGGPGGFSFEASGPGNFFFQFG
UniProt Q8N128, sequence (Q8N128 whole entry, looked up): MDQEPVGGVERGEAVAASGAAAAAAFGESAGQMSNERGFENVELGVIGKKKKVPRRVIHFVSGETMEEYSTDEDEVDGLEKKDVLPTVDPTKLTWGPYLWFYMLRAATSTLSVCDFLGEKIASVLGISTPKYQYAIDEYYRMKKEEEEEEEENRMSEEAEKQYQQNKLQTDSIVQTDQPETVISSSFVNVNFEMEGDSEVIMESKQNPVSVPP
UniProt Q14320, sequence (Q14320 whole entry, looked up): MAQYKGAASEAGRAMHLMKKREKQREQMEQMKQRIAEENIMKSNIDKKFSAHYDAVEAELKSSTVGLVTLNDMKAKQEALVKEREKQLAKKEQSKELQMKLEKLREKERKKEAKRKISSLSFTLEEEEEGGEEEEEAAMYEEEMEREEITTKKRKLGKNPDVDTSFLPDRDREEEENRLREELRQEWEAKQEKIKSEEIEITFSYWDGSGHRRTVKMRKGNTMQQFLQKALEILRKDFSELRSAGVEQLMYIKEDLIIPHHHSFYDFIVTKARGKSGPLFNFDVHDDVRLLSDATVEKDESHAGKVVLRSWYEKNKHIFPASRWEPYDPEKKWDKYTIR
UniProt Q13011, sequence (Q13011 whole entry, looked up): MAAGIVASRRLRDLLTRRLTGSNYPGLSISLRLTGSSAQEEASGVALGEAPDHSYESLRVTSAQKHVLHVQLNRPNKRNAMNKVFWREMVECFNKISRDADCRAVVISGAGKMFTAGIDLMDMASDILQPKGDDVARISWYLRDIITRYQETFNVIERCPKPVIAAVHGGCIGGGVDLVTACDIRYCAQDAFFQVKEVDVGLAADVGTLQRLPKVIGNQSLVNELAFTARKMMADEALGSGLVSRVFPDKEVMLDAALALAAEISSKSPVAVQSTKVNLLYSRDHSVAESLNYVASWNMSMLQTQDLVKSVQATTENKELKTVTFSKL
UniProt Q96GE9, sequence (Q96GE9 whole entry, looked up): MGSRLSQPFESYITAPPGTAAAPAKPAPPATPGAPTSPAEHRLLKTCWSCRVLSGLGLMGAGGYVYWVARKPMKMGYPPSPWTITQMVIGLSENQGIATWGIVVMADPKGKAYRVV
UniProt O43237, sequence (O43237 whole entry, looked up): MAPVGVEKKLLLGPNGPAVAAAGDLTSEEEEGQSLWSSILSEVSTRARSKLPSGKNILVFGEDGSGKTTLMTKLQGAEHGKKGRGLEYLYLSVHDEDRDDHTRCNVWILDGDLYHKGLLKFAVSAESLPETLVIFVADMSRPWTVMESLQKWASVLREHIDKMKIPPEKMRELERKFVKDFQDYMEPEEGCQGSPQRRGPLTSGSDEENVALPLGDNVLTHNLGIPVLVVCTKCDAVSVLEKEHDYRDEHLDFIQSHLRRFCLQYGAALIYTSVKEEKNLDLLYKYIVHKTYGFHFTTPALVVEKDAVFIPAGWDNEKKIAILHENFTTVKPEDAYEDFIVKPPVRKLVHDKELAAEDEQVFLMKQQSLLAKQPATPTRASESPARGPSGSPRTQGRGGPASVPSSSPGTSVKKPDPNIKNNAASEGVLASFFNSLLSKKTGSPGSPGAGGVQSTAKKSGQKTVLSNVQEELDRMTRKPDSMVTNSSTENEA
UniProt Q9NRY5, sequence (Q9NRY5 whole entry, looked up): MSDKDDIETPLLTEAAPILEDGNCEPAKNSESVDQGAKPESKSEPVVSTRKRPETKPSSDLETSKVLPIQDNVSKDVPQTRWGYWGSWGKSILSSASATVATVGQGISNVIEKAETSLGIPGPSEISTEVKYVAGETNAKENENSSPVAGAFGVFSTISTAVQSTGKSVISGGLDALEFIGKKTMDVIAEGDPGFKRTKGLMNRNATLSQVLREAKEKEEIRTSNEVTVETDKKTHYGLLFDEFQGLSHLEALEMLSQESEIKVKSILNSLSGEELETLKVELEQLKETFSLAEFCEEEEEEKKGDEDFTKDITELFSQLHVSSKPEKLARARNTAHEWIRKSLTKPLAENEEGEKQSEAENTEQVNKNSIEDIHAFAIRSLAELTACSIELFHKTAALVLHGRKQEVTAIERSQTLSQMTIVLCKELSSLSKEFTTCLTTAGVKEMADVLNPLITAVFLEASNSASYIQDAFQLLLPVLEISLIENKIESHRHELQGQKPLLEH
UniProt P23919, sequence (P23919 whole entry, looked up): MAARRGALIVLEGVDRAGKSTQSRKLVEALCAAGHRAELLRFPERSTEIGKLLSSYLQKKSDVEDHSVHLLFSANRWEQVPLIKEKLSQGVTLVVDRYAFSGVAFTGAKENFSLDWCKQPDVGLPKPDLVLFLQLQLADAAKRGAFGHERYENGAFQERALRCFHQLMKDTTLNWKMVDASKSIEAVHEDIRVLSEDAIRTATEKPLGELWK
UniProt P09668, sequence (P09668 whole entry, looked up): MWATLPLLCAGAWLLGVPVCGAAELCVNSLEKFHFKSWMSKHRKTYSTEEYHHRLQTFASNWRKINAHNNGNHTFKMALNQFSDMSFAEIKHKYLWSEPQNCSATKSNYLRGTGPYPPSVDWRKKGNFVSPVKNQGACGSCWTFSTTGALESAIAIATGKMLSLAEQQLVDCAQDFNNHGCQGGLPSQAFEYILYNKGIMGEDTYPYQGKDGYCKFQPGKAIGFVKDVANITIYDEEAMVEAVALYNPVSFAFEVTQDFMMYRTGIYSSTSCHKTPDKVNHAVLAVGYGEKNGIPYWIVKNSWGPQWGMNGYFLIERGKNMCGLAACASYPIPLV
UniProt Q96KP1, sequence (Q96KP1 whole entry, looked up): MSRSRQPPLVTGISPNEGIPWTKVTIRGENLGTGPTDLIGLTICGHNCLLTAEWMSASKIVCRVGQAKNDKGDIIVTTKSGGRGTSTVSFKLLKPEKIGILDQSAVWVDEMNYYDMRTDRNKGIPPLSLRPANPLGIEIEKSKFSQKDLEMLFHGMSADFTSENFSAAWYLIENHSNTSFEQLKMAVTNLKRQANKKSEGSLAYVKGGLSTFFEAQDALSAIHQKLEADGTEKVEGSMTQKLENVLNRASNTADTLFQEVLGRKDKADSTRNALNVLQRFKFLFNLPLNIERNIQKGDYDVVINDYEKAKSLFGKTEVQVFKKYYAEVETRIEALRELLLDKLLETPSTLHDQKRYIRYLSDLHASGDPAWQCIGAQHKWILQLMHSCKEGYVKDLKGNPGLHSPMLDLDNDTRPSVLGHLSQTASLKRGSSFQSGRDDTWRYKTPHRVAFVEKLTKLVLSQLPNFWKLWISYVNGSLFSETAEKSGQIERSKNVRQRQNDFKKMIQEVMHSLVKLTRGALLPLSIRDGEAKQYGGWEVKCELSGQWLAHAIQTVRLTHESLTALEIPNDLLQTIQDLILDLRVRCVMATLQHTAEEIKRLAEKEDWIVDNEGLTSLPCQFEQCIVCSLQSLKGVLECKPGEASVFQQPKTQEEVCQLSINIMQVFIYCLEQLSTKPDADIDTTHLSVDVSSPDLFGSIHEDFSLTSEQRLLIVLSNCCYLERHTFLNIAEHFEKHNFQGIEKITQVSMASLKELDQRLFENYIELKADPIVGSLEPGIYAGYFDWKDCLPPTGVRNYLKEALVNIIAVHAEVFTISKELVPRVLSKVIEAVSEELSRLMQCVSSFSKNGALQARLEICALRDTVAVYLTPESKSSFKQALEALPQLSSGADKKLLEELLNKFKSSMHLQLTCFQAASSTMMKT
UniProt Q96EV8, sequence (Q96EV8 whole entry, looked up): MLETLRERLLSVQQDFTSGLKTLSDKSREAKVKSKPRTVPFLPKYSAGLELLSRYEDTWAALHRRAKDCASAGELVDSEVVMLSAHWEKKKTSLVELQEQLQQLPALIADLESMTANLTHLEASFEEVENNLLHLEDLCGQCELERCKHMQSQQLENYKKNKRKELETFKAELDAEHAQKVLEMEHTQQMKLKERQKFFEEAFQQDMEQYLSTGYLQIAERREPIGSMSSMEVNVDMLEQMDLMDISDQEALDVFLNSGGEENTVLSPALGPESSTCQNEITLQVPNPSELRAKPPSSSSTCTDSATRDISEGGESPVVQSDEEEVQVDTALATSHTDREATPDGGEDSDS
UniProt Q9H467, sequence (Q9H467 whole entry, looked up): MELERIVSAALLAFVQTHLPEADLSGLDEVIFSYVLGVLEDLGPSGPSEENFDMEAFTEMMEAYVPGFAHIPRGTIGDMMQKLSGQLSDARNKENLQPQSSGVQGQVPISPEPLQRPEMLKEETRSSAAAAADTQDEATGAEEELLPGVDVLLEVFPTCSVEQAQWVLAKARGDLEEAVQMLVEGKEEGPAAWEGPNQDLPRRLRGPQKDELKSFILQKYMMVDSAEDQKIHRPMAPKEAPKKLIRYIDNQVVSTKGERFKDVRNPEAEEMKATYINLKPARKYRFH
UniProt Q96LJ7, sequence (Q96LJ7 whole entry, looked up): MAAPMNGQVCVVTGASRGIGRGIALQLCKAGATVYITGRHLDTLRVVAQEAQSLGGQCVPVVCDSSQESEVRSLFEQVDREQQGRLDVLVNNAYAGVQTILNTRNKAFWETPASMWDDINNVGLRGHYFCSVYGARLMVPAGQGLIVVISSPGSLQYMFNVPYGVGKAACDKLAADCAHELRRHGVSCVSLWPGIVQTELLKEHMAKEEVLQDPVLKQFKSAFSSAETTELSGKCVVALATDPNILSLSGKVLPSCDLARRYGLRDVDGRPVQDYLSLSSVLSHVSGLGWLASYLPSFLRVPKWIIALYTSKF

log2 fold change, inactive:
FAM3A (UniProt P98173) 0.014, CTSZ (UniProt Q9UBR2) 0.027, DMXL1 (UniProt Q9Y485) 0.068, EXTL2 (UniProt Q9UBQ6) -0.053, CUEDC2 (UniProt Q9H467) 0.091, CYFIP1 (UniProt Q7L576) 0.038, ECH1 (UniProt Q13011) 0.035, FAM114A2 (UniProt Q9NRY5) 0.01, EFCAB14 (UniProt O75071) -0.01, DDX46 (UniProt Q7L014) 0.13, FAM177A1 isoform 2 (UniProt Q8N128) 0.037, DPH5 isoform 5 (UniProt Q9H2P9) -0.006, DNAJB12 (UniProt Q9NXW2) -0.001, EXOC4 (UniProt Q96A65) 0.139, DTNBP1 (UniProt Q96EV8) 0.01, DYNC1LI2 (UniProt O43237) 0.05, EBNA1BP2 (UniProt Q99848) -0.187, EEF1B2 (UniProt P24534) 0.055, DCUN1D1 (UniProt Q96GG9) 0.013, DLD (UniProt P09622) 0, DNAJC7 (UniProt Q99615) 0.064, DCAF6 isoform 3 (UniProt Q58WW2) 0.008, FAM50A (UniProt Q14320) 0.026, CTSH (UniProt P09668) -0.019, E2F4 (UniProt Q16254) 0.054, DTYMK (UniProt P23919) -0.011, EOGT (UniProt Q5NDL2) -0.026, DCTPP1 (UniProt Q9H773) 0.059, DHPS (UniProt P49366) 0.01, DHRS1 (UniProt Q96LJ7) -0.05, EXOC2 (UniProt Q96KP1) 0.056, DMAC1 (UniProt Q96GE9) 0.074, FAAP100 (UniProt Q0VG06) 0.051, DNAH5 (UniProt Q8TE73) 0.03, ERCC6 (UniProt Q03468) 0.065, ERLIN2 (UniProt O94905) -0.003, DAG1 (UniProt Q14118) 0.011, EHBP1L1 (UniProt Q8N3D4) 0.016
